Measured values published in publication PMC5540273 (PLoS ONE, 2017).

Tests used:
Details in all cases: concentration: 1 μM, replicates: in singlicate; n = 1
[1] = tested on: T1, PCTK2
T1 construct: gene CDK17

[2] = tested on: T2, PCTK3
T2 construct: gene CDK18

[3] = tested on: PDGFRA
[4] = tested on: PDGFRB
[5] = tested on: PDPK1
[6] = tested on: PFTAIRE2
[7] = tested on: T3, PFTK1
T3 construct: gene CDK14

[8] = tested on: PHKG1
[9] = tested on: PHKG2
[10] = tested on: PIK3C2B
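Further: KINOMEscan kinase panel screen.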

Compound	%Inh [1] [%]	%Inh [2] [%]	%Inh [3] [%]	%Inh [4] [%]	%Inh [5] [%]	%Inh [6] [%]	%Inh [7] [%]	%Inh [8] [%]	%Inh [9] [%]	%Inh [10] [%]
CCn1c(-c2nonc2N)nc2c(C#CC(C)(C)O)nc(OC[C@H](N)c3ccccc3)cc21 [GSK943949]	0	0	11	5	0	0	0	0	5	0
Oc1cc(Nc2ccnc3cc(I)ccc23)ccc1F [GW552771]	0	15	19	49	0	0	0	0	0	0
Clc1ccc(-c2nn3ncccc3c2-c2ccnc(Nc3ccc4c(c3)OCCO4)n2)cc1 [GW829116]	0	0	24	99.9	0	0	0	0	0	0
C[C@@H](Oc1cc(-n2cnc3cc(-c4ccnc(NCCS(C)(=O)=O)c4)ccc32)sc1C(N)=O)c1ccccc1Cl [GSK907232]	9	25	71	97.4	28	14	12	0	2	0
COc1cc(Nc2nccc(N3CCC(NC(=O)c4cc5ccccc5s4)C3)n2)cc(OC)c1OC (centres unmarked) [GSK1379760]	9	20	0	44	50	7	0	12	0	0
COc1cc(Nc2ncc3c(C)nc(-c4cc5ccccc5[nH]4)n3n2)cc(OC)c1OC [GW869516]	32	6	0	29	0	0	4	27	0	0
COC(=O)Nc1nc2ccc(Oc3ccc(NC(=O)Nc4cc(C(F)(F)F)ccc4F)cc3)cc2n1C.Cl [GW692089]	0	12	78	100	0	6	4	0	0	0
Nc1ncc(-c2ccc3nccc(-c4ccncc4)c3c2)cc1S(=O)(=O)N1CCOCC1 [GSK1627798]	21	26	0	13	0	39	31	0	0	99.5
Cc1ccc(C(=O)Nc2ccc(Nc3ccnc4cc(-c5nccs5)ccc34)cc2O)cc1.Cl [GW494702]	0	0	28	74	10	7	0	4	0	0
FC(F)(F)c1ccc(/C=C/c2cncnc2Nc2ccc3[nH]c(Cc4ccccc4)nc3c2)cc1 [GW709199]	0	4	0	0	0	33	15	43	0	0
O=C(O)C(F)(F)F.O=C(O)C(F)(F)F.O=c1[nH]ccc2nc(N[C@@H]3CCCNC3)nc(Nc3ccc(S(=O)(=O)N4CCOCC4)cc3)c12 [GSK2177277]	98.3	96.2	97.5	100	100	61	65	97.7	94.7	51
O=C(Nc1cccc(-c2nn3ccccc3c2-c2ccnc(Nc3cccc(F)c3)n2)c1)c1c(F)ccc(F)c1Cl [GSK357952]	0	9	18	99.7	36	20	2	0	0	0
O=C(Nc1n[nH]c2nc(-c3ccc(O)cc3)ccc12)C1CC1 [SB-710363]	56	6	48	32	5	28	14	5	0	0
Nc1ncnc2c1nc(-c1ccccc1)n2-c1ccccc1 [SKF-97293]	0	0	36	0	2	6	25	17	0	4
COc1cc2c(cc1OCCN1CCNCC1)ncc1c3ccc(C#N)cc3[nH]c21	9	0	96.4	89	9	53	9	98.7	99.3	0
Cc1ccc(C)c(NC(=O)NC2CCN(c3ccnc(Nc4ccc(F)cc4)n3)C2)c1 (centres unmarked) [GSK1379720]	0	10	0	4	0	4	0	0	0	0

Compound	%Inh [1] [%]	%Inh [2] [%]	%Inh [3] [%]	%Inh [4] [%]	%Inh [5] [%]	%Inh [6] [%]	%Inh [7] [%]	%Inh [8] [%]	%Inh [9] [%]	%Inh [10] [%]
COCCOCCOc1cc2ncc3c4ccc(C#N)cc4[nH]c3c2cc1OC	6	13	98.2	92.9	34	48	21	94.5	97.7	0
COc1cc(Nc2nccc(-c3c(-c4cccc(NC(=O)c5c(F)cccc5F)c4)nn4ncccc34)n2)cc(OC)c1OC [GSK327238]	0	5	90.2	100	16	4	5	0	3	0
CC(C)c1nc(-c2cccc(NS(=O)(=O)c3c(F)cccc3F)c2F)c(-c2ccnc(Nc3ccc(N4CCOCC4)nc3)n2)s1 [GSK2008607]	100	100	90	100	0	94.6	98.7	0	0	49
Cl.c1ccc(-c2ccc3c(Nc4ccc5[nH]ncc5c4)ccnc3c2)nc1 [GW440137]	14	20	90	89	0	12	19	0	0	3
CCn1c(-c2nonc2N)nc2c(C#CC(C)(C)O)ncc(OCCCCN)c21.O=C(O)C(F)(F)F.O=C(O)C(F)(F)F [GSK507274]	0	0	0	25	0	6	32	5	0	0
Cc1ccc(F)c(C(=O)Nc2cccc(-c3nn4ccccc4c3-c3ccnc(Nc4cccc(F)c4)n3)c2)c1F [GSK361061]	0	16	6	99.7	11	18	11	14	6	0
CC(=O)Nc1nc2cnc(Nc3cc(NC(=O)c4cccc(C5(C#N)CC5)c4Cl)ccc3C)nc2s1	9	0	97.7	100	1	23	0	12	17	0
COc1cccc(-c2ccc3c(NC(=O)C4CC4)n[nH]c3n2)c1 [SB-710903]	19	30	0	34	0	10	25	0	0	0
CNC(=O)c1ccccc1Nc1nc(Nc2ccc(N3CCOCC3)cc2)ncc1Cl.Cl [GSK1576028]	43	0	80	100	42	43	17	84	72	17
COc1cccc(C(=O)Nc2cccc(Oc3ccc4nc(NC(=O)C5CC5)cn4n3)c2)c1	0	12	99.9	100	0	8	4	0	0	0
COc1cc(Nc2nccc(-c3c(-c4cccc(NC(=O)c5c(F)cccc5F)c4)nn4ccccc34)n2)cc(OC)c1OC [GSK323521]	8	29	89	99.7	13	25	3	4	10	27
COc1ccc(Nc2nccc(NCCNC(=O)c3cc4ccccc4s3)n2)cc1 [GSK1379896]	0	0	0	15	8	14	18	0	2	0
O=C(NC1CCN(c2ccnc(Nc3ccc(F)cc3)n2)C1)c1cc2ccccc2s1 (centres unmarked) [GSK1379716]	11	32	0	28	0	25	13	19	7	0
COc1cccc(C2=C(Nc3ccc(Cl)c(C(=O)O)c3)C(=O)NC2=O)c1 [SB-390769]	0	29	0	5	0	0	26	0	0	0
CN1CCN(Cc2cccc(-c3ccc4c(Nc5ccc(Oc6ccccc6)cc5)ccnc4c3)c2)CC1 [GW578342]	69	20	94.3	98.9	0	14	23	1	0	0
c1ccc(Oc2ccc(Nc3ccnc4cc(-c5ccc(CNCCN6CCOCC6)o5)ccc34)cc2)nc1 [GW567145]	0	2	65	89	0	6	11	3	0	0
